Measured values from the supplement of paper PMC10941209.

Each compound was assayed on HFF (assay: cell viability relative to DMSO control; higher = less cytotoxic). Conditions: 1 µM; 72 h.
Description: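 Single-dose cytotoxicity screen of the MMV Pandemic Response Box at 1 uM on human foreskin fibroblasts (HFF), 72 h at 37 C. Viability measured by MTT (OD 550 nm) and normalised to the DMSO control (% survival).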
`CCCCCCCc1[nH]c2ccccc2c(=O)c1O` showed a cell viability of 62%.
With `CNC(=O)C1O[C@@H](n2cnc3c(NCc4cccc(I)c4)nc(Cl)nc32)[C@H](O)[C@@H]1O` (some centres not stated) the cell viability was 61.2%.
With `N[C@@H]1CN(c2c(F)cc3c(=O)c(C(=O)O)cn([C@@H]4C[C@@H]4F)c3c2Cl)CC12CC2` the cell viability was 60.8%.
With `O=C(O)CCNC(=O)c1ccccc1` the cell viability was 66.9%.
In the case of `Cc1onc(-c2ccccc2Cl)c1C(=O)N[C@@H]1C(=O)N2[C@@H]1SC(C)(C)[C@@H]2C(=O)O`, the cell viability is reported as 69%.
Compound `C=CCN(C(=O)OCc1ccc([N+](=O)[O-])cc1)C1CCN(CC[C@](C)(CN(C)S(=O)(=O)c2ccccc2)c2ccccc2)CC1` has a cell viability of 69.6%.
In the case of `c1cc(CN2CCCNCCNCCCNCC2)ccc1CN1CCCNCCNCCCNCC1`, the cell viability is reported as 63.9%.
`O=C(O)c1ccc(-c2ccc(O[C@H]3O[C@H](CO)[C@@H](O)[C@H](O)[C@@H]3O)cc2)cc1` was tested, and the cell viability was 63.9%.
In the case of `CCc1nc(N)nc(N)c1C#CCc1ccccc1`, the cell viability is reported as 69.3%.
With `O=C(O)c1cc(-c2ccc(Br)cc2)nc2ccc(Cl)cc12` the cell viability was 57.6%.
Compound `O[C@@](Cn1cnnn1)(c1ccc(F)cc1F)C(F)(F)c1ccc(-c2ccc(OCC(F)(F)F)cc2)cn1` has a cell viability of 58.9%.
Compound `O=C1[C@H](CC[C@H](O)c2ccc(F)cc2)[C@@H](c2ccc(O)cc2)N1c1ccc(F)cc1` has a cell viability of 73%.
Compound `O=C1NC(=O)C(Br)=C1Br` has a cell viability of 63.1%.
`Cn1cc(NC(=O)c2cc(NC(=O)c3ccc(/C=C/c4cnc5ccccc5c4)cc3)cn2C)cc1C(=O)NCCN1CCOCC1` was tested, and the cell viability was 69.2%.
With `NC(=O)c1nccn([C@@H]2O[C@H](CO)[C@@H](O)[C@H]2O)c1=O` the cell viability was 72.5%.
Compound `O=c1cc(NCCCN[C@@H]2CCOc3c(Br)cc(Br)cc32)[nH]c2ccsc12` has a cell viability of 79.4%.
`O=C(/C=C/n1cnc(-c2cc(C(F)(F)F)cc(C(F)(F)F)c2)n1)NNc1cnccn1` was tested, and the cell viability was 59.7%.
Compound `c1ccc(-c2nnc3c4ccccc4c(N4CCNCC4)nn23)cc1` has a cell viability of 73.2%.
Work on `COc1ccc(C2CNC(=O)C2)cc1OC1CCCC1` (configuration not stated) yielded a cell viability of 69.5%.
`CCc1cc(CCC(=O)Nc2ccccc2O)c(O)nc1C` gave a cell viability of 71.2%.
Compound `COc1ccc(NC(=O)c2cc3ccccn3n2)cc1` has a cell viability of 62.2%.
`O=C(Nc1cccc(C2=NCCN2)c1)c1ccc(-c2ccc(C(=O)Nc3cccc(C4=NCCN4)c3)cc2)cc1` gave a cell viability of 63.4%.
Compound `O=S(=O)(Nc1cccc2cccnc12)c1ccccc1` has a cell viability of 64.1%.
In the case of `O=C(/C(=C/c1ccc(Cl)cc1Cl)n1ccnc1)c1ccc(Cl)cc1`, the cell viability is reported as 74.8%.
`O=C(NC(=O)N1CCCc2ccccc21)c1cccc(Cl)c1` gave a cell viability of 75.5%.
`CCC(C)(C)c1ccc(CC(C)CN2C[C@@H](C)O[C@@H](C)C2)cc1` (some centres not stated) was tested, and the cell viability was 65%.
`O=C(NCc1ncc(C(F)(F)F)cc1Cl)c1c(Cl)cccc1Cl` was tested, and the cell viability was 74.8%.
`COc1ccc(SC(=O)N[C@H](CCC(=O)O)C(=O)O)cc1` gave a cell viability of 59.7%.
`O=C(NC1CCCc2c1[nH]c1ccc(Cl)cc21)c1ccccn1` (configuration not stated) showed a cell viability of 67.4%.
In the case of `CCCCc1ccc(-c2cc(C(=O)O)cc(-c3ccc(Cl)cc3)n2)cc1`, the cell viability is reported as 68.9%.
`Nc1nc(O)c(Br)c(-c2cccc(Cl)c2)n1` gave a cell viability of 61.7%.
`O=S(=O)(NCB(O)O)c1ccc(-c2nnn[nH]2)cc1C(F)(F)F` was tested, and the cell viability was 70.9%.
With `CO[C@@]1(NC(=O)Cc2cccs2)C(=O)N2C(C(=O)O)=C(COC(N)=O)CS[C@@H]21` the cell viability was 63.7%.
`O=C(NCCN1CCCCC1)c1cccc(C(F)(F)F)c1` was tested, and the cell viability was 70.6%.
Work on `O=C(N[C@H](Cc1cccc2ccccc12)C(=O)NCCc1c[nH]cn1)C1Cc2ccccc2C1` yielded a cell viability of 62.3%.
In the case of `CC[C@@]1(O)C(=O)OCc2c1cc1n(c2=O)Cc2cc3c([N+](=O)[O-])cccc3nc2-1`, the cell viability is reported as 53.1%.
With `OC(Cn1cncn1)(Cn1cncn1)c1ccc(F)cc1F` the cell viability was 66.7%.
